# Data: PubChem BioAssay AID1851 (National Center for Advancing Translational Sciences (NCATS), 2009)
# “And” between values parts separate entries of the source, which are not always exact repeats. Identical values can stand only once. The whole screen tested about 16,000 compounds, of which about 5,700 (36%) were called active. Not shown: some 24% with an inconclusive outcome. Calls follow the shape of the dose curve; as a rule, active = well fitted curve in the direction sought with a large enough effect; inconclusive = small, poorly fitted or top-dose-only effect, or effect the other way; inactive = no such curve, though single readings can be large or run the other way. The list shows a part of the results.
# Biological target: Cytochrome P450 1A2 (Homo sapiens) (UniProt P05177)
# Assay: Cytochrome panel assay with activity outcomes
# Settings: recombinant CYP, pro-luciferin dealkylation, luminescence, p450-cyp1a2; series mostly up to 57.1 µM; activity, negative = inhibition: at the top concentration
# % is scaled to controls: 0 for no effect and ±100 for the full control effect.
# Cytochrome P450 1A2 (Homo sapiens), sequence (P05177 whole entry, looked up): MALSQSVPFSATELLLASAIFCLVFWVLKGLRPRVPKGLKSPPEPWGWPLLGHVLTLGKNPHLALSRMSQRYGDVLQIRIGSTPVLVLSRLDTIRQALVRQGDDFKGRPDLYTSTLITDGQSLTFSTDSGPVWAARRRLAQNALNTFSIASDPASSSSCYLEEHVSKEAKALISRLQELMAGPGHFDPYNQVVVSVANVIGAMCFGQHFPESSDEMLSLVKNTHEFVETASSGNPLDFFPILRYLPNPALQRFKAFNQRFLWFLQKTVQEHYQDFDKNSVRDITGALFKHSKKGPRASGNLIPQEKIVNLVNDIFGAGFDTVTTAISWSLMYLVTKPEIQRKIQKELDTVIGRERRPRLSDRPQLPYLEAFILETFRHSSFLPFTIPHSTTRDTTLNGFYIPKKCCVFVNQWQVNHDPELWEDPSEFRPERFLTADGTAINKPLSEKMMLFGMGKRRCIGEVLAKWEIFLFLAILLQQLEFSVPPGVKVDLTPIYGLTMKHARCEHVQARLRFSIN
Structure (SMILES),"activity, negative = inhibition",AC50
CCCC[C@@H]1C[C@H]1C(NC(=O)Cc1ccccc1)c1ccc(-c2ccccc2)cc1 (stereo partly specified),-13% (inactive),–
Cc1ccc(NCC(=O)N/N=C/c2ccc(OC(=O)c3ccco3)cc2)cc1,–,7.08 µM (active)
COc1ccc([N+](=O)[O-])cc1COc1ccc2c(-c3ccccc3)cc(=O)oc2c1,-13.8% (inactive),–
Cc1ccc(NC(=O)CSc2nnc(-c3ccncc3)o2)cc1,-19.3% (inactive),–
O=C(CSCc1ccc(Cl)cc1)Nc1nccs1,–,0.178 µM (active)
NS(=O)(=O)c1ccc(NCc2cnc3ccccc3n2)cc1,-18.2% [at 2.29 µM] (inactive),–
CNc1cc(-c2ccccc2C(F)(F)F)ncn1,–,15.8 µM (active)
COc1ccccc1C(=O)O/N=C1/CCCc2c1ccc(OC)c2[N+](=O)[O-],–,0.447 µM (active)
CNC(=O)[C@@H]1O[C@@H](n2cnc3c(N)ncnc32)[C@@H](O)[C@H]1O,-9.49% (inactive),–
Cc1ccnc(NCn2nnc3ccccc32)c1,–,28.2 µM (active)
O=C1[C@@H]2[C@@H]3C=C[C@H]([C@@H]2C(=O)N1CN1CCSCC1)[C@@H]1[C@@H]2C(=O)N(CN4CCSCC4)C(=O)[C@@H]2[C@H]31,-13.4% [at 11.4 µM] (inactive),–
COc1ccc2[nH]cc(CCNc3ncnc4ccc(-c5cccc(C#N)c5)cc34)c2c1,–,2.51 µM (active)
CCN(CC)Cc1nc2c(c(=O)[nH]1)C1(CCCC1)Cc1ccccc1-2,–,5.01 µM (active)
CN(C)CCNS(=O)(=O)N(C)C,-3% [at 11.4 µM] (inactive),–
COc1cccc([C@@H]2Oc3ccc(OC)cc3C(=O)[C@H]2O)c1,2.62% [at 11.4 µM] (inactive),–
Cn1c(=O)c(-c2ccccc2)nc2cncnc21,–,0.631 µM (active)
CC(=O)OC[C@@H]1O[C@@H](O/N=C2/C[C@@H](O)[C@@H](O)[C@@H]3[C@H]4C(=O)N(c5ccc(F)cc5F)C(=O)[C@@H]4CC[C@H]23)[C@H](OC(C)=O)[C@H](OC(C)=O)[C@@H]1OC(C)=O,-3.19% [at 11.4 µM] (inactive),–
Nc1ncnc2c1nc(-c1ccccc1)n2[C@H]1O[C@@H](CO)[C@@H](O)[C@H]1O,-16.8% [at 2.29 µM] (inactive),–
Cc1cc2nc(SCCOC(=O)Nc3ccc(Cl)cc3)nc(C)c2cc1C,–,1.41 µM (active)
O=[N+]([O-])c1nccn1C[C@H](O)CN1CCCCC1,4.83% [at 11.4 µM] (inactive),–
Cn1cccc1CC(=O)N/N=C\c1cccs1,–,15.8 µM (active)
COc1ccc(S(=O)(=O)N2CCC(C(=O)NCC3CCCO3)CC2)cc1C (stereo unspecified),11.5% (inactive),–
O=C(NC(=S)Nc1cccc(Cl)c1N1CCCCC1)c1ccco1,–,12.6 µM (active)

Structure (SMILES),"activity, negative = inhibition",AC50
O=C(N/N=C/c1c[nH]c2ccccc12)c1ccn(Cc2ccc(Cl)cc2Cl)n1,–,0.708 µM (active)
CC1CCCN(CCCNC(=O)C2CC(=O)N(c3ccc(F)c(Cl)c3)C2)C1 (stereo unspecified),-12.8% (inactive),–
CN1CCC(=C2c3ccccc3Sc3ccccc32)CC1,-17.4% [at 25.6 µM] (inactive),–
Cc1noc(NS(=O)(=O)c2cccc3c(N(C)C)cccc23)c1C,-11.1% (inactive),–
Cc1cc(C(=O)Nc2ccc(N3CCOCC3)cc2)c2ccccc2n1,–,10 µM (active)
CCN(CC)CCCNC(=O)C1CCC(=O)N(c2ccc(OC)cc2)C1c1ccc(F)cc1 (stereo unspecified),-25.8% (inactive),–
COc1cccc(-c2ccc3ncnc(NCc4cnc(C)cn4)c3c2)c1,–,2.51 µM (active)
CC(C)CN(C)c1nc(N)c(C(=O)N=C(N)N)nc1Cl,–,0.794 µM (active)
O=C(OCC(=O)c1ccc([N+](=O)[O-])cc1)/C(=C\c1ccc(Cl)cc1)NC(=O)c1ccccc1,–,12.6 µM (active)
CCOc1cc(NC(=S)Nc2cccc(C)c2)c(OCC)cc1NC(=O)CC(C)C,–,5.01 µM (active)
CCOC(=O)N1CCN(c2nc(-c3ccco3)cc(C(F)(F)F)n2)CC1,–,0.501 µM (active)
O=C(O)CS(=O)c1ccc2c3c(cccc13)C(=O)c1ccccc1-2 (stereo unspecified),–,0.0631 µM (active)
C#CCCCO/N=C1/C[C@@H](O)[C@@H](O)[C@@H]2[C@@H]3C(=O)N(CCC(=O)OCC)C(=O)[C@H]3CC[C@H]12,-10.2% [at 11.4 µM] (inactive),–
COc1ccccc1CNc1ccnc(-c2ccccc2C(F)(F)F)n1,–,10 µM (active)
Cc1ccccc1-c1nc(Nc2ccncc2)c2ccccc2n1,–,0.794 µM (active)
Cc1ccccc1-n1ncc2c(SCC(=O)N3c4ccccc4CC3C)ncnc21 (stereo unspecified),-27.5% (inactive),–
COc1ccc(C2C(C(=O)c3ccco3)=C(O)C(=O)N2Cc2cccnc2)cc1OC (stereo unspecified),6.62% (inactive),–
Cc1cn(CC[C@H](N)C(=O)O)c(=O)[nH]c1=O,-9.38% [at 11.4 µM] (inactive),–
CCN1CCN(c2cc(=O)n(-c3cc(Cl)ccc3C)c(=O)[nH]2)CC1,-10.1% (inactive),–
COc1cccc(-c2cncnc2NCc2ccccc2)c1,–,5.01 µM (active)
OC[C@@H]1NC[C@@H](O)[C@@H](O)[C@H]1O,-2.8% (inactive),–
CC1(C)Oc2ccc(NC(=O)c3ccco3)cc2O1,–,5.01 µM (active)
COc1cccc(C(=O)n2c(SC)nc3cc4c(cc32)OCCO4)c1,–,5.01 µM (active)

Structure (SMILES),"activity, negative = inhibition",AC50
CCN=C(N)CSS(=O)(=O)O,-10.1% [at 11.4 µM] (inactive),–
CN(C)CCOC(=O)C1(c2ccccc2)CCOCC1,–,inactive
Clc1cccc(CSc2nnc(-c3sccc3-n3cccc3)o2)c1,–,2.51 µM (active)
Cc1ccc(S(=O)(=O)N[C@H]2COC(=O)CC=C[C@@H](C)[C@H]3C=C[C@H](O)[C@@H](COC(=O)CC=C[C@H]2C)O3)cc1,-8.39% [at 11.4 µM] (inactive) and -5.02% [at 11.4 µM] (inactive),–
CC(C)CC(c1nnnn1C(C)C)N1CCN(c2ccccc2)CC1 (stereo unspecified),-13.3% (inactive),–
Cc1noc(C)c1-c1cncnc1N(C)Cc1ccco1,-2.89% (inactive),–
CCNc1ncc2nc(-c3cccs3)c(=O)n(C[C@H]3CCCO3)c2n1,–,2.51 µM (active)
COc1cccc(/C=N/n2c(=S)n(C)c3cc(C)c(C)cc32)c1OC,–,2.24 µM (active)
O=C(O)c1cc(-c2ccncc2)nc2ccccc12,-9.92% [at 11.4 µM] (inactive),–
CCCCCn1c(CN2CCN(c3cc(Cl)ccc3C)CC2)nc2c1c(=O)[nH]c(=O)n2C,-2.23% (inactive),–
CC(=O)OC[C@H]1O[C@@H](O/N=C(\C)CCN2CCCc3nc(C)c(C)cc32)[C@H](OC(C)=O)[C@@H](OC(C)=O)[C@H]1OC(C)=O,0.931% [at 11.4 µM] (inactive),–
CCSC(N)=Nc1ccc(C(F)(F)F)cc1,–,2.51 µM (active)
Cc1ccc(OC(=O)c2oc3ccc(F)cc3c2C)c(C)c1,–,2.51 µM (active)
O=C(Nc1ccc(N=Nc2ccccc2)cc1)c1ccc(Cl)cc1Cl,11.4% (inactive),–
O=C1CSC2(CCN(CCCN3c4ccccc4Sc4ccc(Cl)cc43)CC2)N1,–,3.16 µM (active)
CCOC(=O)c1c(NC(=O)Nc2ccccc2)sc(C)c1C,–,3.55 µM (active)
CCOc1cc(/C=C2\C(=O)N(Cc3ccc(C)cc3)C(C)=C2C(=O)OC)ccc1O,–,14.1 µM (active)
O=C(NCc1ccc2c(c1)OCO2)C1CC(c2cccc(Br)c2)=NO1 (stereo unspecified),–,2 µM (active)
O=C(CCC1CCCCC1)Nc1c2c(nn1-c1ccc(F)cc1)CS(=O)(=O)C2,-26.5% (inactive),–
COC(=O)N1CCC[C@@]2(CCN(C(=O)Nc3ccc(OC)cc3)C2)C1,-2.89% (inactive),–
Cc1cc(-c2n[nH]c(=S)o2)c(C)n1-c1ccccc1,–,14.1 µM (active)
COc1ccccc1CNc1ccnc(-c2cccc(C#N)c2)n1,–,0.794 µM (active)
C[C@H](C(=O)c1ccccc1)[C@@H](c1ccccc1)N1CCOCC1,-14.9% [at 11.4 µM] (inactive),–

Structure (SMILES),"activity, negative = inhibition",AC50
CC(=O)OC[C@@H]1O[C@@H](O/N=C2/C[C@@H](O)[C@@H](O)[C@@H]3[C@@H]4C(=O)N(Cc5ccccc5)C(=O)[C@H]4CC[C@@H]23)[C@H](OC(C)=O)[C@H](OC(C)=O)[C@@H]1OC(C)=O,-3.54% [at 11.4 µM] (inactive),–
CCn1c(=O)c2[nH]c(-c3ccccc3)nc2n(CC)c1=O,–,1 µM (active)
O=C(N[C@@H](Cc1ccccc1)C(=O)CCl)OCc1ccccc1,–,3.16 µM (active)
c1ccc2c(Nc3ccncc3)nc(-c3ccc4c(c3)OCO4)nc2c1,–,1.26 µM (active)
CO[C@H]1COC(=O)C/C=C\[C@H](C)COC(=O)[C@@H](C)NC(=O)C/C=C\[C@@H]1C,-2.38% [at 11.4 µM] (inactive),–
COc1ccc(Nc2nc(N)nc(CSc3n[nH]c(-c4ccccc4)n3)n2)cc1,–,15.8 µM (active)
COc1cccc(Nc2ncc3nc(-c4ccccc4)c(=O)n(C)c3n2)c1,–,3.16 µM (active)
O=S(=O)(c1cnccc1N1CCN(CCO)CC1)N1CCCC1,-8.25% [at 2.29 µM] (inactive),–
CCc1c(C(=O)O)[nH]c2ccc(Br)cc12,–,5.01 µM (active)
CCOC(=O)c1cc(-c2ccccc2)sc1NC(=O)C(C)(C)C,-12.1% (inactive),–
N[C@@H](Cc1[nH]nc2ccccc12)C(=O)O,-19.1% [at 11.4 µM] (inactive),–
CCOc1cc(C2NN=C(c3ccccc3)S2)ccc1OCc1ccccc1Cl (stereo unspecified),–,3.16 µM (active)
CCCCC(=O)OCc1cn(-c2ccc(Cl)cc2)nn1,–,0.447 µM (active)
CN(Cc1ccco1)c1ccnc(-c2cccnc2)n1,–,0.794 µM (active)
O=C(O)c1ccccc1N/N=C\c1ccnc2ccccc12,–,11.2 µM (active)
CCCC[C@@H]1CN2[C@H](c3ccc(Br)cc3)[C@H](C)CC[C@H]2C(=O)O1,3.25% [at 11.4 µM] (inactive),–
Cc1ccccc1OCC(=O)OC1CCN(C)CC1,5.7% (inactive),–
COc1ccc2c(c1)C(c1ccc([N+](=O)[O-])cc1)=NNC(c1ccco1)=N2,–,5.01 µM (active)
O=C(c1ccco1)N1CCC2(CC1)CN(c1ccccn1)C2,-2.55% (inactive),–
COC(=O)c1nn(-c2ccccc2)c(=O)cc1Oc1ccccc1,–,20 µM (active)
CN(C)CC(C)(C)CN1c2ccccc2Sc2ccccc21,-17.7% [at 11.4 µM] (inactive),–
O=C(O)CCC(=O)CCC(=O)c1ccccc1,12.2% (inactive),–
